Screening data deposited in PubChem BioAssay by several laboratories.
VCAM1 TNFa inh – reduces TNF alpha induced VCAM1 expression in HUVEC; HUVEC TNFa-induced VCAM-1 immunofluorescence, high-content imaging; inhibition, % at 2 µM; 95,000 tested, 0.48% active; AID 802;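 active = inhibition above the batch mean plus 3 SD, with images confirmed as a hit by eye, cut at about 37% in these data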;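 note: 0% = TNF-stimulated DMSO wells and 100% = unstimulated control wells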
E-sel TNF inh – TNF alpha driven E-selectin expression inhibition; inhibition, % at 2 µM; 120,000 tested, 0.71% active; AID 1246; HUVEC TNFa-induced E-selectin immunofluorescence, high content;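 active = inhibition above the batch mean plus 3 SD, and confirmed as a hit on visual image review, cut at about 43% in these data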;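 note: 0% = TNF-stimulated DMSO wells and 100% = unstimulated control wells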
F-actin modifier – modifiers of cytoskeleton assembly; HUVEC TNFa F-actin phalloidin imaging, high content; inhibition, % at 2 µM; 91,000 tested, 0.18% active;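 active = inhibition above the batch mean plus 3 SD and confirmed as a hit by visual image inspection, cut at about 30% in these data, passing the limit was not always enough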
TNFa cytotox – HUVEC cytotoxicity counter-screen, TNF alpha stimulated | HUVEC TNFalpha-stimulated, Hoechst cell count, imaging | cell count reduction, % at 2 µM | 93,000 tested, 0.17% active;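 active = cell count reduction exceeding the screen mean by over 5 SD, scaled to untreated wells per plate, cut at about 78% in these data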;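 note: cells counted after 24 h of TNF alpha exposure following the 1 h pretreatment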
Phagocyt inh – macrophage phagocytosis inhibition; J774A.1 macrophage IgG-bead phagocytosis, imaging; 110,000 tested, 0.07% active; inhibition, % at 5 µM; AID 1029;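 active = inhibition above the mean of the plate negative controls plus 5 SD, cut at about 13% in these data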;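 note: phagocytic index as fraction of beads internalized from green versus red external bead signal; plate controls were DMSO negative control for no effect and cytochalasin-D positive control for full effect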
Insulin prom inh – TRM-6 insulin promoter activity inhibition | TRM-6 cells (human fetal islet line), insulin promoter-eGFP reporter, imaging; reporter expression induced with tamoxifen | inhibition, % at 2 µM | 130,000 tested, 0.9% active;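 active = inhibition above the mean plus 3 SD, with well images judged a real hit on visual review, cut at about 60% in these data, passing the limit was not always enough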
The depositor's hits bear a star; ? = inconclusive; . = no result given. An excerpt weighted towards active compounds, which were near 1.6% of everything screened.

SMILES | VCAM1 TNFa inh | E-sel TNF inh | F-actin modifier | TNFa cytotox | Phagocyt inh | Insulin prom inh
C=CCNC(=S)NNC(=O)c1ccc(OCCC)cc1 | -5 | -27 | 0 | 4 | . | -11
CN(Cc1ccccc1)C(=O)c1cc(-c2ccc(Br)cc2)on1 | . | 100* | . | . | . | 21
Cc1c2c(c(C)n1C)C(C(=O)NC1CCCCC1)N(Cc1ccccc1)C2=O (centres undefined) | . | . | . | . | . | 0
Cc1nn(-c2ccccn2)c2c1C(=O)C(Br)CC2 (centres undefined) | . | . | . | . | . | -13
CC(C)C(=O)Nc1ccc(NC(=O)c2ccccc2Cl)nc1 | 31 | 22 | -21 | 83* | 0 | -19
COc1ccc(CC(=O)NCc2n[nH]c(=S)n2-c2cccc(C)c2)cc1 | . | -22 | . | . | . | 71*
CC1=NCCN1S(=O)(=O)c1ccccc1[N+](=O)[O-] | . | . | . | . | . | 57
O=C(CN1CCOCC1)Nc1ccc(OCc2ccccc2)cc1 | -1 | 38 | -19 | 7 | -1 | 35
Cn1c(=O)c2ncn(CC(=O)Nc3cccc(-c4nc5ccccc5s4)c3)c2n(C)c1=O | -6 | -52 | 10 | -27 | 0 | 15
Cn1c(N)c(Sc2ccc(F)cc2)c(=O)n(C)c1=O | . | 5 | . | . | . | 60
COc1cccc(/C=N/n2c(-c3ccco3)nc3ccccc3c2=O)c1OC | . | . | . | . | 3 | -59
O=C(N/N=C/C=C/c1ccccc1)c1n[nH]c2c1CCC2 | 68* | 10 | 18 | 25 | 5 | 24
C#CC(=O)N(c1cccc(OC)c1)C(C(=O)NC1CCCC1)c1cccs1 (centres undefined) | ? | 99* | -26 | 22 | 47* | .
COc1cccc(Nc2nc(C)cc(C)c2C#N)c1 | -6 | -7 | 2 | -16 | . | 41
CCn1cc(C2=NC(c3ccccc3)CO2)c2ccccc21 (centres undefined) | . | -18 | . | . | . | 25
COc1cccc(-c2cnc(NCc3cc(Cl)ccc3O)n2C)c1 | 21 | 60* | 15 | -16 | -2 | .
CC1CCCCN1c1nnc(NC(=O)c2cc(-c3ccc(Br)cc3)on2)s1 (centres undefined) | 2 | . | -14 | -4 | 0 | .
COc1ccc(OC)c(N(CC(=O)Nc2ccccc2)S(C)(=O)=O)c1 | -22 | . | 42* | 16 | -2 | .
CC(C)(C)c1ccc(OCCCNCc2ccccc2)cc1 | . | 95* | . | . | -1 | 13
CC(=O)Nc1ccc(NC(=O)c2ccc(CSc3ccccc3)o2)cc1 | . | . | . | . | . | 82*
CC(=O)c1c(OC(=O)c2ccc(C)cc2)c2ccccc2n1C | -18 | -21 | -24 | -2 | 0 | 100*
Cc1c(CCO)sc[n+]1CC(=O)OCCC12CC3CC(CC(C3)C1)C2 | . | -1 | . | . | -4 | 67*
COc1cccc(C(=O)Nc2cccc(-c3nc4ncccc4o3)c2C)c1 | 94* | . | -17 | 69 | 0 | 0
CCOC(=O)c1cnn(-c2nc(CC)nc3sc4c(c23)CCC4)c1N | 92* | . | -11 | 76 | -1 | 29
CCCc1cc(NCCCCO)n2c(nc3ccccc32)c1C#N | 16 | . | . | -3 | -4 | 79*
SMILES | VCAM1 TNFa inh | E-sel TNF inh | F-actin modifier | TNFa cytotox | Phagocyt inh | Insulin prom inh
Cc1ccc(C)c(N2CCN(Cc3nnnn3C3CCCCC3)CC2)c1 | -9 | -9 | -1 | -1 | 0 | 19
COc1ccc(N2CCN(CC(=O)NC(=O)NC(C)(C)C)CC2)cc1 | . | . | . | . | . | 27
Cc1ccc(C(=O)O/N=C/C2=C(Cl)c3ccccc3CC2)cc1 | -6 | 14 | -9 | -7 | 0 | -157
CC(C)=N/N=C(\c1cccc([N+](=O)[O-])c1)C12CN3CN(CN(C3)C1)C2 | . | -3 | . | . | . | 8
CCCNC(=O)C1CCN(S(=O)(=O)c2c(C)noc2/C=C\c2ccc(OC)cc2)CC1 | -1 | 76* | -14 | 2 | . | .
CN(CC(=O)Nc1ccc(S(=O)(=O)N2CCCC2)cc1)Cc1ccc(Cl)cc1Cl | . | . | . | . | . | -27
Fc1ccccc1CSc1nnc(-c2ccccc2)o1 | 19 | -1 | 0 | -4 | 1 | -35
O=C1c2ccccc2C(=O)N1CC(O)CNc1ccc(Br)cc1 (centres undefined) | . | . | . | . | -3 | 72*
Cc1ccc(-n2c(=O)c3c4c(sc3n(Cc3cc(=O)n5ccccc5n3)c2=O)CCC4)cc1C | . | 90* | . | . | -5 | 36
CC1CCN(C(=O)c2cc(F)c(F)cc2Cl)CC1 | 7 | -15 | 0 | -24 | . | 31
Cc1c(NC(=O)C2CCCN2S(=O)(=O)c2ccc(Cl)cc2)c(=O)n(-c2ccccc2)n1C (centres undefined) | -2 | 2 | -4 | -14 | 0 | 21
